In the supplement of paper PMC9694430:
Counter-ions that a name gives are not always drawn.

system: LOC_OS01G14860-cb001; assay: thermal shift delta Tm vs DMSO control; higher = stronger stabilization (binding); conditions: 12.5 µM; protein concentration 2 µM
Outline: (§1)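 Rice kinase domain constructs, made in E. coli and purified, were placed in 96-well plates at 2 μM in 19.5 μl of 100 mM potassium phosphate pH 7.5, 150 mM NaCl, 10% glycerol and 5 × SYPRO Orange, with compound in DMSO. A temperature ramp from 25°C to 95°C at 0.05°C/s was used for differential scanning fluorimetry. The melting temperature shift is a triplicate mean compared with DMSO-only protein, derived from Boltzmann fits.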
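Also: purified Escherichia coli-expressed rice kinase domain construct.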

| Structure (SMILES) | thermal shift delta Tm [°C] |
| --- | --- |
| Cc1cnc(Nc2ccc(OCCN3CCCC3)cc2)nc1Nc1cccc(S(=O)(=O)NC(C)(C)C)c1 | 1.28 |
| CN1CCN(CCOc2cc(OC3CCOCC3)c3c(Nc4c(Cl)ccc5c4OCO5)ncnc3c2)CC1 [Saracatinib (AZD0530)] | 0.28 |
| Cn1cc(-c2ccc(F)c(C(F)(F)F)c2)nc1C1CCN(c2ncnc3[nH]ncc23)CC1 | 1.8 |
| O=C(O)c1ccc2c(c1)nc(Nc1cccc(Cl)c1)c1ccncc12 [Silmitasertib (CX-4945)] | 2.7 |
| Cn1c(=O)c(F)c(Nc2ccc(I)cc2F)c2c(=O)n(C[C@@H](O)CO)cnc21 | 0.33 |
| O=C(NC[C@H](O)CO)c1ccncc1Nc1ccc(I)cc1F | 0.16 |
| COc1c(C)c(C(=O)c2ccc(N)c(C(=O)O)c2)n2ccccc12 | 0.24 |
| COc1cc(N2CCC(N)CC2)ccc1Nc1ncc(Cl)c(-c2c[nH]c3ccccc23)n1 | 1.41 |
| C=CC(=O)Nc1ccc2ncnc(Nc3ccc(OCc4cccc(F)c4)c(Cl)c3)c2c1 | 2.59 |
| CCS(=O)(=O)N1CCN(c2ccc(Nc3ncc(C(N)=O)c(NC4CC4)n3)cc2)CC1 | 3.61 |
| O=C1c2ccc(Nc3ccc(F)cc3F)cc2CCc2ccc(OC[C@H](O)CO)cc21 [Skepinone-L] | 0.36 |
| CCN1C(=O)CNc2ncc(-c3ccc(-c4nc[nH]n4)nc3C)nc21 | 1.11 |
| Cc1ccc(CNc2ncnc3ccc(-c4ccc(CO)o4)cc23)o1 | 0.56 |
| CCc1cncnc1N1CCN(Cc2nc3ccc(C(F)(F)F)cc3[nH]2)CC1 | 0.3 |
| Cc1cc(CN2CCN(c3c(Br)cnc4nc(-c5ccc(N6CCN(C)CC6)cc5)[nH]c34)CC2)no1 | 0.83 |
| Cc1nc(-c2cn3c(n2)-c2ccc(-c4cnn(C(C)(C)C(N)=O)c4)cc2OCC3)n(C(C)C)n1 [Taselisib (GDC 0032)] | -0.05 |
| Cc1ccc(NC(=O)c2ccc(CN3CCN(C)CC3)cc2)cc1Nc1nccc(-c2cccnc2)n1 [Imatinib Mesylate (STI571)] | 0.15 |
| O=c1cc(N2CCOCC2)oc2c(-c3ccccc3)cccc12 | 0.93 |
| Nc1ncccc1-c1nc2ccc(-c3ccccc3)nc2n1-c1ccc(C2(N)CCC2)cc1 [Miransertib (ARQ 092) HCl] | 0.59 |

| Structure (SMILES) | thermal shift delta Tm [°C] |
| --- | --- |
| CNS(=O)(=O)C[C@H]1CC[C@H](N(C)c2[nH]cnc3nccc2-3)CC1 [Oclacitinib] | 2.09 |
| N#Cc1ccc2[nH]c(O)c(-c3ccc(CN4CCOCC4)cn3)c2c1 | 6.12 |
| C[C@]1(O)C[C@@H](c2nc(-c3ccc4ccc(-c5ccccc5)nc4c3)c3c(N)nccn32)C1 [Linsitinib (OSI-906)] | 0.26 |
| CN1CCC(COc2cnc(-c3cccc(Cn4nc(-c5cccc(C#N)c5)ccc4=O)c3)nc2)CC1 | 0.03 |
| CC(C)(C)c1nc(-c2ccc(NC(=O)Nc3cccc(C(F)(F)F)c3)c3ccccc23)c2c(N)nccn12 [kira6] | 1.63 |
| Oc1c(F)cc(-c2cnccc2-c2ccc(N3CCOCC3)cc2)cc1F | 0.2 |
| CC(C)[C@H](CO)Nc1nc(Nc2cccc(Cl)c2)c2ncn(C(C)C)c2n1 [Purvalanol A] | 1.34 |
| CNC(=O)c1cc(Oc2ccc(NC(=O)Nc3ccc(Cl)c(C(F)(F)F)c3)cc2)ccn1 [Sorafenib] | 4.41 |
| O=c1cc(-c2cccc3c2Sc2ccccc2S3)oc(N2CCOCC2)c1 | 2.44 |
| N#Cc1c(Oc2ccc(F)c(NC(=O)Cc3cccc(C(F)(F)F)c3)c2)ccc2nc(NC(=O)C3CC3)sc12 | 0.57 |
| CC[C@@](C)(Nc1ccnc(-c2c[nH]c3ncccc23)n1)C(=O)NCC(F)(F)F [Decernotinib (VX-509)] | 0.78 |
| CCNC(=O)Nc1ccc(-c2nc3c(c(N4CCOC[C@@H]4C)n2)CCN(C2COC2)C3)cc1 | 0.02 |
| COc1cc(OC)cc(N(CCNC(C)C)c2ccc3ncc(-c4cnn(C)c4)nc3c2)c1 | 0.57 |
| C[C@@]1(C(=O)Nc2ccc(F)nc2)CCCN1c1nc(Nc2cc(C3CC3)n[nH]2)c2cccn2n1 | 3.52 |
| O=C1CCc2c(Oc3ccc4c(c3)[C@@H]3[C@H](O4)[C@H]3c3nc4cc(C(F)(F)F)ccc4[nH]3)ccnc2N1 [Lifirafenib (BGB-283)] | 5.38 |
| O=C1Nc2ccc(CN3C(=O)CSC3=O)cc2/C1=C/c1cc(CN2CCOCC2)c[nH]1 | 0.42 |
| CN(c1ccccc1CNc1nc(Nc2ccc3c(c2)CC(=O)N3)ncc1C(F)(F)F)S(C)(=O)=O | 5.2 |
| Cc1nc(N)sc1-c1ccnc(Nc2ccc(N3CCOCC3)cc2)n1 | 2.6 |

system: LOC_OS01G21960-cb002; assay: as above; conditions: 12.5 µM; protein concentration 2 µM
Outline: as §1

| Structure (SMILES) | thermal shift delta Tm [°C] |
| --- | --- |
| Cc1cnc(Nc2ccc(OCCN3CCCC3)cc2)nc1Nc1cccc(S(=O)(=O)NC(C)(C)C)c1 | 2.52 |
| CN1CCN(CCOc2cc(OC3CCOCC3)c3c(Nc4c(Cl)ccc5c4OCO5)ncnc3c2)CC1 [Saracatinib (AZD0530)] | 0.14 |
| Cn1cc(-c2ccc(F)c(C(F)(F)F)c2)nc1C1CCN(c2ncnc3[nH]ncc23)CC1 | 0.54 |
| O=C(O)c1ccc2c(c1)nc(Nc1cccc(Cl)c1)c1ccncc12 [Silmitasertib (CX-4945)] | 2.28 |
| Cn1c(=O)c(F)c(Nc2ccc(I)cc2F)c2c(=O)n(C[C@@H](O)CO)cnc21 | 0.97 |
| O=C(NC[C@H](O)CO)c1ccncc1Nc1ccc(I)cc1F | 0.66 |
| COc1c(C)c(C(=O)c2ccc(N)c(C(=O)O)c2)n2ccccc12 | 0.79 |
| COc1cc(N2CCC(N)CC2)ccc1Nc1ncc(Cl)c(-c2c[nH]c3ccccc23)n1 | 3.79 |
| C=CC(=O)Nc1ccc2ncnc(Nc3ccc(OCc4cccc(F)c4)c(Cl)c3)c2c1 | 3.8 |
| CCS(=O)(=O)N1CCN(c2ccc(Nc3ncc(C(N)=O)c(NC4CC4)n3)cc2)CC1 | 2.53 |
| O=C1c2ccc(Nc3ccc(F)cc3F)cc2CCc2ccc(OC[C@H](O)CO)cc21 [Skepinone-L] | 0.57 |
| CCN1C(=O)CNc2ncc(-c3ccc(-c4nc[nH]n4)nc3C)nc21 | 0.62 |
| Cc1ccc(CNc2ncnc3ccc(-c4ccc(CO)o4)cc23)o1 | 0.93 |
| CCc1cncnc1N1CCN(Cc2nc3ccc(C(F)(F)F)cc3[nH]2)CC1 | 0.83 |
| Cc1cc(CN2CCN(c3c(Br)cnc4nc(-c5ccc(N6CCN(C)CC6)cc5)[nH]c34)CC2)no1 | 2.01 |
| Cc1nc(-c2cn3c(n2)-c2ccc(-c4cnn(C(C)(C)C(N)=O)c4)cc2OCC3)n(C(C)C)n1 [Taselisib (GDC 0032)] | 0.03 |
| Cc1ccc(NC(=O)c2ccc(CN3CCN(C)CC3)cc2)cc1Nc1nccc(-c2cccnc2)n1 [Imatinib Mesylate (STI571)] | 0.23 |
| O=c1cc(N2CCOCC2)oc2c(-c3ccccc3)cccc12 | 0.79 |
| Nc1ncccc1-c1nc2ccc(-c3ccccc3)nc2n1-c1ccc(C2(N)CCC2)cc1 [Miransertib (ARQ 092) HCl] | 0.09 |

| Structure (SMILES) | thermal shift delta Tm [°C] |
| --- | --- |
| CNS(=O)(=O)C[C@H]1CC[C@H](N(C)c2[nH]cnc3nccc2-3)CC1 [Oclacitinib] | 0.79 |
| N#Cc1ccc2[nH]c(O)c(-c3ccc(CN4CCOCC4)cn3)c2c1 | 0.79 |
| C[C@]1(O)C[C@@H](c2nc(-c3ccc4ccc(-c5ccccc5)nc4c3)c3c(N)nccn32)C1 [Linsitinib (OSI-906)] | 0.9 |
| CN1CCC(COc2cnc(-c3cccc(Cn4nc(-c5cccc(C#N)c5)ccc4=O)c3)nc2)CC1 | 0.05 |
| CC(C)(C)c1nc(-c2ccc(NC(=O)Nc3cccc(C(F)(F)F)c3)c3ccccc23)c2c(N)nccn12 [kira6] | 2.1 |
| Oc1c(F)cc(-c2cnccc2-c2ccc(N3CCOCC3)cc2)cc1F | 0.65 |
| CC(C)[C@H](CO)Nc1nc(Nc2cccc(Cl)c2)c2ncn(C(C)C)c2n1 [Purvalanol A] | 2.18 |
| CNC(=O)c1cc(Oc2ccc(NC(=O)Nc3ccc(Cl)c(C(F)(F)F)c3)cc2)ccn1 [Sorafenib] | 2.7 |
| O=c1cc(-c2cccc3c2Sc2ccccc2S3)oc(N2CCOCC2)c1 | 0.44 |
| N#Cc1c(Oc2ccc(F)c(NC(=O)Cc3cccc(C(F)(F)F)c3)c2)ccc2nc(NC(=O)C3CC3)sc12 | 1.14 |
| CC[C@@](C)(Nc1ccnc(-c2c[nH]c3ncccc23)n1)C(=O)NCC(F)(F)F [Decernotinib (VX-509)] | 3.1 |
| CCNC(=O)Nc1ccc(-c2nc3c(c(N4CCOC[C@@H]4C)n2)CCN(C2COC2)C3)cc1 | 0.43 |
| COc1cc(OC)cc(N(CCNC(C)C)c2ccc3ncc(-c4cnn(C)c4)nc3c2)c1 | 0.2 |
| C[C@@]1(C(=O)Nc2ccc(F)nc2)CCCN1c1nc(Nc2cc(C3CC3)n[nH]2)c2cccn2n1 | 0.38 |
| O=C1CCc2c(Oc3ccc4c(c3)[C@@H]3[C@H](O4)[C@H]3c3nc4cc(C(F)(F)F)ccc4[nH]3)ccnc2N1 [Lifirafenib (BGB-283)] | 1.8 |
| O=C1Nc2ccc(CN3C(=O)CSC3=O)cc2/C1=C/c1cc(CN2CCOCC2)c[nH]1 | 0.16 |
| CN(c1ccccc1CNc1nc(Nc2ccc3c(c2)CC(=O)N3)ncc1C(F)(F)F)S(C)(=O)=O | 2.72 |
| Cc1nc(N)sc1-c1ccnc(Nc2ccc(N3CCOCC3)cc2)n1 | 2.06 |
